Compounds without any hit were thinned out: in the full panel of roughly 83,000, 20% have a hit.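 Each cell line was grown in a 96-well plate and treated with one concentration of compound for 48 hours. Values below 10 were considered active.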 Activity calls are given as the source filed them.
Columns and labels:
Assay in all cases: NCI-60 one-dose screen, 48 h (100 = growth as untreated, 0 = no growth, -100 = all killed)
Conditions in all cases: 10 µM unless noted
[1] = tested on: SK-MEL-2 melanoma
[2] = tested on: EKVX NSCLC
[3] = tested on: SN12C renal
[4] = tested on: UO-31 renal
[5] = tested on: TK-10 renal
[6] = tested on: ACHN renal
[7] = tested on: CAKI-1 renal
[8] = tested on: A498 renal
[9] = tested on: CCRF-CEM leukemia
[10] = tested on: MOLT-4 leukemia

Measured: growth

Cc1ccc(-c2nc(-c3cn(C)c4ncccc34)cs2)cc1
active: [1] -14.6% [100 µM] | [2] -13.5% [100 µM] | [3] -13.1% [100 µM] | [5] -60% [100 µM] | [6] 6.72% [100 µM] | [7] -22.9% [100 µM] | [8] -3.41% [100 µM] | [9] -4.89% [100 µM]
inactive: [4] 14.8% [100 µM] | [10] 17.3% [100 µM]

COc1ccc(C2=CN3CC=CC3CC2=O)cc1 (stereo not given)
inactive: [1] 96.2% | [2] 87.3% | [3] 109% | [4] 103% | [5] 82.5% | [6] 102% | [7] 95.8% | [8] 111% | [9] 106% | [10] 96%

C=C(c1ccc(OC)c(/C=C/C(=O)c2ccc3c(c2)OCO3)c1)c1cc(OC)c(OC)c(OC)c1
inactive: [1] 32.1% | [2] 23.4% | [4] 23.4% | [5] 23% | [7] 11.6% | [8] 17.7% | [9] 13.3% | [10] 11.1%
active: [3] 8.55% | [6] -26.5%

CC/C(Cc1ccccc1)=C(\c1ccc(OCCCN(C)C)cc1)c1ccc(OC(=O)NCc2ccccc2)cc1
inactive: [1] 97.5% | [2] 78% | [3] 77.2% | [4] 61.5% | [5] 92.2% | [6] 97.4% | [7] 93.6% | [8] 85.2% | [9] 58.3% | [10] 45.4%

COc1ccccc1N(C(C)=O)C1=C(Cl)C(=O)c2ccccc2C1=O
active: [1] -38.2% | [5] -6.2% | [6] -29.5% | [9] -16.9%
inactive: [2] 10.1% | [3] 16% | [4] 11.4% | [7] 10.6% | [8] 36.2% | [10] 10.9%

C#Cc1cccc(Nc2nc(C)nc3cc(NC(=O)CCl)ccc23)c1
inactive: [8] 48.2%
active: [1] -69.8% | [2] -58.8% | [3] -67.8% | [4] -91.8% | [5] -93.9% | [6] -92% | [7] -91% | [9] -12.3% | [10] -20.7%

COc1cnc2c(c1)C(=O)c1c-2n(CCCCl)c(=O)c2ccncc12
inactive: [1] 102% | [2] 79.1% | [3] 70.4% | [4] 41.4% | [5] 87.3% | [6] 37.3% | [7] 35.7% | [8] 73.2% | [9] 34.6% | [10] 26.2%

N#C/C(=C\c1cn(Cc2ccccc2)c2ccccc12)C(=O)Nc1ncc(Cc2ccccc2Cl)s1
inactive: [1] 35.9% | [2] 28.7% | [3] 18.1% | [9] 37% | [10] 61%
active: [4] -34.3% | [5] 6.29% | [6] -58.4% | [7] -11.4% | [8] -13.3%

COc1ccc(/C=C/c2ccc3ccccc3n2)c(OC)c1
inactive: [1] 48.3% | [2] 79.3% | [3] 80.1% | [4] 65.4% | [5] 111% | [6] 87% | [7] 73.6% | [8] 59.5% | [9] 49% | [10] 58.3%

COc1cccc(CNc2c3ccccc3nc3ccccc23)c1
active: [8] 3.65% | [10] 6.41%
inactive: [1] 67.9% | [2] 51.8% | [3] 37.9% | [4] 27% | [5] 51.7% | [6] 19.1% | [7] 35.7% | [9] 30.2%

FC(F)(F)Oc1cccc(-c2cnc3ccc(-c4ccncc4)nn23)c1
active: [1] -21.7% | [4] 0.42% | [6] -0.133% | [7] 7.75% | [9] 4.57% | [10] 4.08%
inactive: [2] 28.4% | [3] 13.2% | [5] 17.3% | [8] 23%

C/C(=N\O)[C@@H]1CC[C@]2(CO)CC[C@]3(C)[C@H](CC[C@@H]4[C@@]5(C)CCCNC(C)(C)[C@@H]5CC[C@]43C)[C@@H]12
inactive: [1] 95.2% | [2] 92.7% | [3] 85.4% | [4] 69.3% | [5] 109% | [6] 98.6% | [7] 79.4% | [8] 107% | [9] 58.9% | [10] 33.3%

C[C@H](CCCC(=O)NCC#CCN1CCN(C)CC1)[C@H]1CC[C@H]2[C@@H]3CC[C@@H]4CC(=O)CC[C@]4(C)[C@H]3CC[C@]12C
inactive: [1] 103% | [2] 93.5% | [3] 86% | [4] 64.5% | [5] 99% | [6] 105% | [7] 108% | [8] 75.4% | [9] 81.2% | [10] 84.3%

Cc1cn(-c2cc(NC(=O)c3cncc(C#Cc4c(N)ncc5ccc(F)cc45)c3)cc(C(F)(F)F)c2)cn1
inactive: [1] 11.4% | [2] 73.4% | [3] 54.5% | [4] 27.4% | [5] 84.3% | [6] 60.6% | [7] 72.1% | [8] 84% | [9] 39.6% | [10] 35.6%

COc1cccc(CCNc2ncnc3c2ncn3Cc2nnc3c4ccccc4c(Cl)nn23)c1
inactive: [1] 20.2% | [2] 73.9% | [3] 46.9% | [4] 25.2% | [5] 67.4% | [6] 24.9% | [7] 18.3% | [8] 83.4% | [9] 34% | [10] 20.8%

O=C1C(Nc2ccccn2)=C(I)C(=O)c2ncccc21
active: [1] -53.7% | [2] -7.46% | [3] -70.8% | [4] -97.7% | [5] -21.4% | [6] -36.1% | [7] 5.77% | [9] 3.29% | [10] -25.4%
inactive: [8] 68.2%

Cc1ccc(C=C2C(=O)NC(=O)NC2=O)cc1
inactive: [1] 104% | [2] 101% | [3] 99.2% | [4] 89.9% | [5] 97.8% | [6] 110% | [7] 100% | [8] 105% | [9] 103% | [10] 95.1%

CCCCNC(=O)Oc1ccc(/C(=C(/C)Cc2ccc(OC)cc2)c2ccc(OCCN3CCCCCC3)cc2)cc1
inactive: [1] 102% | [2] 77.5% | [3] 71% | [4] 57.6% | [5] 83.1% | [6] 102% | [7] 83.5% | [8] 98.3% | [9] 47.7% | [10] 45%

C=C1CC[C@@H]2[C@](C)(COC(C)=O)[C@H](OC(C)=O)CC[C@@]2(C)[C@@H]1CC(Nc1ccc(S(=O)(=O)NC(C)=O)cc1)C1=CCOC1=O (stereo not given in full)
active: [1] -7.41% | [3] 1.94% | [4] -58.5% | [5] 2.78% | [6] -63.2% | [9] -27.9% | [10] 0.118%
inactive: [2] 57.5% | [7] 30.3% | [8] 73.4%

CCO/C=N/C1=C(C#N)C(c2ccc(F)cc2)c2sc3c(F)cccc3c2O1 (stereo not given)
active: [1] 2.27%
inactive: [2] 66.5% | [3] 49.7% | [4] 54.2% | [5] 64.4% | [6] 54% | [7] 25.2% | [8] 40.8% | [9] 22.9% | [10] 51.5%

CCCCCCCCCCCCCCCCCC1=NC(C)(C)CN1CC(C)O (stereo not given)
inactive: [1] 84.6% | [2] 78.8% | [3] 49.8% | [4] 68.8% | [5] 81.6% | [6] 80.6% | [7] 84.7% | [8] 79.1% | [9] 47.1% | [10] 34.9%

O=C(C1=Cc2cc3ccccc3n2Cc2cnnn21)c1ccc(O)cc1
inactive: [1] 59% | [2] 89.9% | [3] 57.7% | [4] 63.1% | [5] 90.9% | [6] 75.4% | [7] 37.5% | [8] 111% | [9] 72.5% | [10] 44.6%

Source: PubChem BioAssay (NCI)
